# Results from PubChem BioAssay (NCATS).
# Records with an inconclusive call do not appear. Where a call stands in place of a potency, no number is given. Values without a mark were called inactive. The source made the active and inactive calls. The call rests on the fitted dose curve; in most records, active means well fitted curve in the direction sought with a large enough effect; inconclusive means small, poorly fitted or top-dose-only effect, or another doubt; inactive means no such curve, though single readings can be large; an effect the other way counts as inactive or inconclusive.
# What was measured:
# NIH3T3 = assay: qHTS assay to identify novel small-molecules to repurpose for Merkel cell carcinoma treatment (AID 1296009); settings: MCC and control cell lines, CellTiter-Glo viability, 72 h; at 44.8 µM (top of the series) unless noted; further: nearly all actives have a fitted effect of over 60% in size
# Outline: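 Dose-response viability screen; 72 hr exposure at 37 degree celsius; CellTiter-Glo added, 10 min room temperature, luminescence read; RLUs scaled between no-cell and DMSO wells.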
# C33A = assay: Primary qHTS to identify gynecologic anti-cancer compounds using libraries of approved drugs and bioactive compounds (AID 1345084); settings: Gynecologic cancer cell panel viability, ATPlite luminescence, 48 h; series mostly up to 57.5 µM; further: nearly all actives have a fitted effect of over 55% in size; further: potency means the concentration at half of the fitted maximal effect
# Outline: (§1)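 Five-concentration response, 48 h; readout is ATP-driven luciferase luminescence.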
# CAOV3 = assay: as above; settings: Gynecologic cancer cell panel viability, ATPlite luminescence, 48 h; series mostly up to 57.5 µM
# Outline: as §1
# CASKI = assay: as above; settings: Gynecologic cancer cell panel viability, ATPlite luminescence, 48 h; series mostly up to 57.5 µM
# Outline: as §1
# Es-2 = assay: as above; settings: Gynecologic cancer cell panel viability, ATPlite luminescence, 48 h; series mostly up to 57.5 µM
# Outline: as §1
# HeLa = assay: as above; settings: Gynecologic cancer cell panel viability, ATPlite luminescence, 48 h; series mostly up to 57.5 µM
# Outline: as §1
# Hek293T = assay: as above; settings: Gynecologic cancer cell panel viability, ATPlite luminescence, 48 h, control line for the selectivity index; series mostly up to 57.5 µM
# Outline: as §1
# JEG-3 = assay: as above; settings: Gynecologic cancer cell panel viability, ATPlite luminescence, 48 h; series mostly up to 57.5 µM
# Outline: as §1
SMILES,outcome (NIH3T3),Potency (C33A),Potency (CAOV3),outcome (CASKI),Potency (Es-2),Potency (HeLa),Potency (Hek293T),Potency (JEG-3)
CC1(C)CC[C@]2(C(=O)O[C@@H]3O[C@H](CO)[C@@H](O)[C@H](O)[C@H]3O)CC[C@]3(C)C(=CCC4[C@@]5(C)C[C@@H](O)[C@H](O)[C@@](C)(CO)C5[C@H](O)C[C@]43C)C2[C@@H]1O (stereo not given in full),inactive [at 17.4 µM],inactive,inactive,inactive,inactive,inactive,inactive,inactive
C[C@@]1(O)[C@H](O)[C@@H](CO)O[C@H]1n1cnc2c(=O)[nH]c(N)nc21,inactive,inactive,inactive,inactive,inactive,inactive,inactive,inactive
CC(=O)[C@@H]1C[C@H](C(C)(C)O[C@@H]2O[C@H](CO)[C@@H](O)[C@H](O)[C@H]2O)CC[C@@]2(CO)OC(=O)C[C@@H]12,inactive [at 17.4 µM],inactive,inactive,inactive,inactive,inactive,inactive,inactive
CCCN(CCN1CCN(c2ccccc2OC)CC1)C1CCc2ncsc2C1 (stereo not given),inactive,inactive,inactive,inactive,inactive,inactive,inactive,inactive
CC(=O)O[C@@H]1[C@H](OC(C)=O)C[C@@]2(C)C(CC[C@@H](C)[C@]23Cc2c(O)cc4c(c2O3)CN([C@@H](CCC(=O)O)C(=O)O)C4=O)C1(C)C (stereo not given in full),inactive [at 17.4 µM],inactive,inactive,inactive,inactive,inactive,inactive,inactive
C=C[C@H]1[C@H](O[C@@H]2O[C@H](CO)[C@@H](O)[C@H](O)[C@H]2O)OC=C(C(=O)OC)[C@H]1CC=O,inactive,inactive,inactive,inactive,inactive,inactive,inactive,inactive
O=C(Nc1cc(-c2ccccc2)nn1-c1ccccc1)c1ccc([N+](=O)[O-])cc1,inactive,inactive,inactive,inactive,inactive,inactive,inactive,inactive
C=C1C(OC(C)=O)CCC2(C)CC3(O)OC(=O)C(C)=C3CC12 (stereo not given),inactive,inactive,inactive,inactive,inactive,inactive,inactive,inactive
COc1ccc(-n2c(=O)[nH]c3cc(C(=O)NCc4ccc(Cl)cc4)sc3c2=O)nc1OC,inactive,inactive,inactive,inactive,inactive,inactive,inactive,inactive
CN1CCN(c2nc(-c3ccc(C(=O)NC4(C(=O)NCC#N)CCCCC4)cc3)cs2)CC1,inactive,inactive,inactive,inactive,inactive,inactive,inactive,inactive
CN1CCc2cc(Cl)c(O)cc2[C@@H](c2cccc3c2OCC3)C1,inactive,inactive,inactive,inactive,inactive,inactive,inactive,inactive
C[C@H]1[C@H](C)CC[C@]2(C(=O)O)CC[C@]3(C)C(=CCC4[C@@]5(C)C[C@@H](O)[C@H](O)C(C)(C)C5CC[C@]43C)[C@H]12 (stereo not given in full),inactive [at 17.4 µM],inactive,inactive,inactive,inactive,inactive,inactive,inactive
CCOC(=O)C(CCc1ccccc1)NC(C)C(=O)N1Cc2ccccc2CC1C(=O)O (stereo not given),inactive,inactive,inactive,inactive,inactive,inactive,inactive,inactive
C#CCCCn1cc(-c2cccc3c2N[C@@H](C)CC(=O)N3)cn1,inactive,inactive,inactive,inactive,inactive,28.2 µM (active),inactive,inactive
CC1=C2C(=O)C=C(CO)C2C2OC(=O)C(CS(=O)(=O)O)C2C(OC(=O)Cc2ccc(O)cc2)C1 (stereo not given),inactive [at 17.4 µM],inactive,inactive,inactive,inactive,inactive,inactive,inactive
COc1ccc(C2C(C(=O)O)C(C(=O)O)C2c2ccc(OC)cc2O[C@@H]2O[C@H](CO)[C@@H](O)[C@H](O)[C@H]2O)c(O[C@@H]2O[C@H](CO)[C@@H](O)[C@H](O)[C@H]2O)c1 (stereo not given in full),inactive [at 17.4 µM],inactive,inactive,inactive,inactive,inactive,inactive,inactive
COc1ccc(CCC(=O)O)c(O[C@@H]2O[C@H](CO)[C@@H](O)[C@H](O)[C@H]2O)c1,inactive,inactive,inactive,inactive,inactive,inactive,inactive,inactive
COc1cccc(OC)c1-c1nc(C(=O)N[C@@H](CC(C)C)C(=O)O)cn1-c1ccnc2cc(Cl)ccc12,inactive,inactive,inactive,inactive,inactive,inactive,inactive,inactive

SMILES,outcome (NIH3T3),Potency (C33A),Potency (CAOV3),outcome (CASKI),Potency (Es-2),Potency (HeLa),Potency (Hek293T),Potency (JEG-3)
Cc1c(O)cc2c(c1O)COC1(O)CCCOC21 (stereo not given),inactive,inactive,inactive,inactive,inactive,inactive,inactive,inactive
CC(C(=O)Nc1cc(C#N)ccc1CCCC(=O)O)c1ccc(F)c2ccccc12 (stereo not given),inactive,inactive,inactive,inactive,inactive,inactive,inactive,inactive
COC(=O)C1=COC(OC2OC(CO)C(O)C(O)C2O)C2C(C)CC(=O)C12O (stereo not given),inactive [at 17.4 µM],inactive,inactive,inactive,inactive,inactive,inactive,inactive
CC1=C2C(=O)C=C(CO[C@@H]3O[C@H](CO)[C@@H](O)[C@H](O)[C@H]3O)[C@@H]2[C@H]2OC(=O)[C@H](C)[C@@H]2[C@@H](O)C1,inactive [at 17.4 µM],inactive,inactive,inactive,inactive,inactive,inactive,inactive
COc1cc([C@@H](O[C@@H]2O[C@H](CO)[C@@H](O)[C@H](O)[C@H]2O)[C@@H]2CO[C@H](c3ccc(O)c(OC)c3)[C@H]2CO)ccc1O,inactive [at 17.4 µM],inactive,inactive,inactive,inactive,inactive,inactive,inactive
O=C(/C=C/c1ccc(O)c(O)c1)O[C@@H]1[C@@H](O)[C@H](OC2CCCCC2O)O[C@H](CO)[C@H]1O (stereo not given in full),inactive [at 17.4 µM],inactive,inactive,inactive,inactive,inactive,inactive,inactive
NC(N)=NCCC[C@H](NC(=O)c1sccc1NS(=O)(=O)c1cccc2nsnc12)C(=O)O,inactive,inactive,inactive,inactive,inactive,inactive,inactive,inactive
CC(=O)O[C@@]1(C)[C@@H]2CC(=C(C)C)C(=O)C[C@@]2(C)CC[C@H]1OC(=O)C1(C)OC1C (stereo not given in full),inactive,inactive,inactive,inactive,inactive,inactive,inactive,inactive
Cc1ccc(Cl)cc1N(CC(=O)Nc1c(F)cccc1F)S(C)(=O)=O,inactive,inactive,inactive,inactive,inactive,inactive,inactive,inactive
CCN=C1N[C@@H]2[C@@H](O)[C@H](O)[C@@H](CO)O[C@@H]2S1,inactive,inactive,inactive,inactive,inactive,inactive,inactive,inactive
CCC/C=C1\OC(=O)C2=C1CCC(O)C2O (stereo not given),inactive,inactive,inactive,inactive,inactive,inactive,inactive,inactive
CCCNCCOc1ccc(NC(=O)c2c[nH]c3c2C(=O)CCC3)cc1F,inactive,inactive,inactive,inactive,inactive,inactive,inactive,inactive
O=C(O)c1ccnc2cc(-c3nc4ccccc4n3CCN3CCCCC3)sc12,inactive,inactive,inactive,inactive,inactive,inactive,inactive,inactive
CC1(C)C=Cc2c(ccc3c2[N+]([O-])=C2C3(O)CC34NC(=O)C5(CCCN5C3=O)CC4C2(C)C)O1 (stereo not given),inactive [at 17.4 µM],inactive,inactive,inactive,inactive,inactive,inactive,inactive
CN1C(=O)N(c2cc(Cl)cc(Cl)c2)C(=O)[C@@]1(C)Cc1ccc(Br)cc1,inactive,inactive,inactive,inactive,inactive,inactive,inactive,inactive
C=C1C[C@@]2(O)O[C@@]3(C[C@H]2C(C)C)[C@@H](C)CC[C@@H]13,inactive,inactive,inactive,inactive,inactive,inactive,inactive,inactive
COc1c2c(c(C)c3c1C(=O)OC3)OC1(C)CC(O)C34OC(OC)(CCC3(C)C1C2)OC4(C)CO (stereo not given),inactive [at 17.4 µM],inactive,inactive,inactive,inactive,inactive,inactive,inactive
